The results in this text go back to PubChem BioAssay AID703 (NMMLSC, 2007).

This experiment concerns the target Integrin alpha-4 (Homo sapiens) (UniProt P13612). As to the kind of experiment: enhancers of LDV-FITC binding to VLA-4, dose response, cell-based, flow cytometry (AID 703). Particulars: Jurkat cells, stronger effect = higher value. For orientation: A flow cytometer gives signals particle by particle.

Active and inactive are the calls of the source. The rule behind the calls is not given here.

Integrin alpha-4 (Homo sapiens), sequence (P13612 whole entry, looked up): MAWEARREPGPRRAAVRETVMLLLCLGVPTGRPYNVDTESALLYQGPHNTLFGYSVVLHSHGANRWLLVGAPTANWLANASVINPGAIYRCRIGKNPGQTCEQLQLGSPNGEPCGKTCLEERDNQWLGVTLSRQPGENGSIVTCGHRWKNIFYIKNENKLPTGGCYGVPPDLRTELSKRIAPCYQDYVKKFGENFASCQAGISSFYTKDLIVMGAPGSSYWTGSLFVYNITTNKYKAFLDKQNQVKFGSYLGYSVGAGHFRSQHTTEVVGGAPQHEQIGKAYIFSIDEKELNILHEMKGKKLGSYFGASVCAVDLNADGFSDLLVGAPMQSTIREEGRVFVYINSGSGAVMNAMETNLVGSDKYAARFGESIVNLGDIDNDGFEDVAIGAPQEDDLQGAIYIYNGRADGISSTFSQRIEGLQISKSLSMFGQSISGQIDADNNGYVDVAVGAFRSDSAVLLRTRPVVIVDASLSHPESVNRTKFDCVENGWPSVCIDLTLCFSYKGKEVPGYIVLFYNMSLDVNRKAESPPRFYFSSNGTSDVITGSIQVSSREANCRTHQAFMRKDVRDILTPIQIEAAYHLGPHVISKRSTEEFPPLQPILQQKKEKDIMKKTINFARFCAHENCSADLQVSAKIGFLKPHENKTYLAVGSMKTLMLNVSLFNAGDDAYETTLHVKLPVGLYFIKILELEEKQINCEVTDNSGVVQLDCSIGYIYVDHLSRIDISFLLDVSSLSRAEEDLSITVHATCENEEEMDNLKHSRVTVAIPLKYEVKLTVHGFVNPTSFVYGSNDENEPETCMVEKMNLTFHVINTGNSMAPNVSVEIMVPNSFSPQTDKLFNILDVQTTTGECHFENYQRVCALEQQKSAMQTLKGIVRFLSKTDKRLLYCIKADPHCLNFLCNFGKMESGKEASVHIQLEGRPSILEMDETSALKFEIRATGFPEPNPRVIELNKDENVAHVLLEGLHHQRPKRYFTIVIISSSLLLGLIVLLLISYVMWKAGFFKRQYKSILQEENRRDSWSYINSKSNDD

For the compound `O=c1c2ccccc2[se]n1-c1ccccc1`, the activation at 0 C is 0 (inactive).
